Hit rate of the full screen: of about 5,500 compounds, about 2,000 (36%) were called active. Another 18% or so got no clear call; they are omitted. Rule as the data show it: active = normalized growth mostly below about 0.91 (no sharp cut-off); inconclusive = no clear call, values can overlap the other calls; inactive = mostly above about 0.92. The list shows a part of the results.
Assay: chemical genetic growth profiling, strain panel (AID 1159580);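 also: tested at 20 µM; growth read once vehicle control cultures reached saturation at 30 °C; 1 = growth at the plate median or of vehicle wells; lower values mean less growth of the strain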
Conditions: growth OD
[1] = S. cerevisiae deletion strains, locus YAL013W, strain DEP1, hits give low values
[2] = S. cerevisiae deletion strains, locus YJR075W, strain HOC1, hits give low values
[3] = S. cerevisiae deletion strains, locus YMR307W, strain GAS1, hits give low values
[4] = S. cerevisiae deletion strains, locus YNL322C, strain KRE1, hits give low values
[5] = S. cerevisiae deletion strains, locus YPL055C, strain LGE1, hits give low values
[6] = S. cerevisiae deletion strains, locus YPL241C, strain CIN2, hits give low values

Measured: normalized growth

COc1ccccc1CC(=O)NC1CCN(Cc2ccccc2)CC1
inactive: [1] 1.01 | S. cerevisiae deletion strains, locus YBR229C, strain ROT2, hits give low values 1 | S. cerevisiae deletion strains, locus YDL101C, strain DUN1, hits give low values 1.01 | S. cerevisiae deletion strains, locus YDL134C, strain PPH21, hits give low values 1.02 | S. cerevisiae deletion strains, locus YDR150W, strain NUM1, hits give low values 0.993 | S. cerevisiae deletion strains, locus YEL061C, strain CIN8, hits give low values 1.02 | S. cerevisiae deletion strains, locus YGR078C, strain PAC10, hits give low values 1.01 | S. cerevisiae deletion strains, locus YGR229C, strain SMI1, hits give low values 1.02 | S. cerevisiae deletion strains, locus YHR030C, strain SLT2, hits give low values 0.943 | S. cerevisiae deletion strains, locus YHR087W, strain rtc3, hits give low values 0.998 | S. cerevisiae deletion strains, locus YJR043C, strain POL32, hits give low values 1.01 | [2] 1.02 | S. cerevisiae deletion strains, locus YKL190W, strain CNB1, hits give low values 1.01 | S. cerevisiae deletion strains, locus YLR039C, strain RIC1, hits give low values 0.947 | S. cerevisiae deletion strains, locus YLR058C, strain SHM2 (second series), hits give low values 1.01 | S. cerevisiae deletion strains, locus YLR085C, strain ARP6, hits give low values 1.04 | S. cerevisiae deletion strains, locus YLR262C, strain YPT6, hits give low values 0.826 | S. cerevisiae deletion strains, locus YML094W, strain GIM5, hits give low values 0.991 | S. cerevisiae deletion strains, locus YMR219W, strain ESC1, hits give low values 1.01 | S. cerevisiae deletion strains, locus YMR263W, strain SAP30, hits give low values 1.02 | [3] 1.11 | S. cerevisiae deletion strains, locus YNL153C, strain GIM3, hits give low values 1.01 | S. cerevisiae deletion strains, locus YNL298W, strain CLA4 (second series), hits give low values 1.04 | [4] 1 | S. cerevisiae deletion strains, locus YNR030W, strain Alg12, hits give low values 1.02 | S. cerevisiae deletion strains, locus YOL006C, strain TOP1, hits give low values 0.947 | [5] 1.01 | [6] 1.13 | S. cerevisiae deletion strains, locus YPR135W, strain CTF4, hits give low values 1.07 | S. cerevisiae strains, strain wild type, hits give low values 1.02

CC(C)Oc1cccnc1N(C)C1CCN(Cc2ccccc2)CC1
inactive: [1] 1.02 | S. cerevisiae deletion strains, locus YAL040C, strain CLN3, hits give low values 0.983 | S. cerevisiae deletion strains, locus YCL061C, strain MRC1 (second series), hits give low values 1 | S. cerevisiae deletion strains, locus YDR363W, strain ESC2, hits give low values 1 | S. cerevisiae deletion strains, locus YER002W, strain NOP16, hits give low values 0.967 | [2] 1.01 | [3] 1.03 | S. cerevisiae deletion strains, locus YNL128W, strain TEP1, hits give low values 1.01 | S. cerevisiae deletion strains, locus YNL175C, strain NOP13, hits give low values 0.991 | S. cerevisiae deletion strains, locus YNL197C, strain WHI3, hits give low values 0.991 | S. cerevisiae deletion strains, locus YNL224C, strain SQS1, hits give low values 1 | [4] 1.01 | S. cerevisiae deletion strains, locus YOR083W, strain WHI5 (second series), hits give low values 0.976 | [5] 1 | [6] 1.01

Source: PubChem BioAssay AID1159580 (chemical genetic matrix, 2015)
